Consider ten compounds from PubChem BioAssay (NCATS).

Assay [1] can be described thus: Cell Viability - H-4-II-E (AID 543).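 Further: cells exposed to compound for 40 hours; on the % scale 0 is the no-effect control and ±100 the full control effect; nearly all actives have a fitted effect of over 35% in size.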 The settings on record: H-4-II-E rat hepatoma viability; series mostly up to 92.2 µM. The gist of the method: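 CellTiter-Glo luminescence (intracellular ATP) measured after 40 h compound exposure at 37 °C in H-4-II-E rat hepatoma cells seeded at 1500/well. Values are AC50s fitted with the standard Hill equation.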
The nature of assay [2]: Cell Viability - SH-SY5Y (AID 544).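 Further: cells exposed to compound for 40 hours; nearly all actives have a fitted effect of over 55% in size.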 The settings on record: SH-SY5Y neuroblastoma cell viability; viability change, negative = cytotoxic: at 92.2 µM (top of the series). The gist of the method: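 Cytotoxicity measured via ATP-dependent luciferase luminescence (CellTiter-Glo) following 40 h, 37 °C exposure of 1500 SH-SY5Y cells per well. Concentration-response data were fitted with the standard Hill equation to give AC50.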

A short description of assay [3]: Cellular Toxicity (caspase-3) SK-N-SH (AID 661).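 Further: 0% = DMSO basal and 100% = 10 µM staurosporine.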 The settings on record: SK-N-SH caspase-3 activation, qHTS; series mostly up to 91.7 µM. The method, boiled down:
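Caspase 3/7 activation was read by luminogenic substrate cleavage after 16 hour treatment of SK-N-SH cells. Signal was scaled between DMSO and 10 uM staurosporine, and concentration-response data were fitted with the Hill equation for AC50.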
In general terms: In qHTS, concentration-response curves come from the screen itself.

Assay [4] can be described thus: Cellular Toxicity (caspase-3) H-4-II-E (AID 663). The settings on record: H-4-II-E rat hepatoma; Potency: caspase-3 activation; series mostly up to 92.2 µM. The method, boiled down: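 H-4-II-E rat hepatoma, 1500 cells/well, 5 hr settle at 37 °C; compound 16 hr, 37 °C, complete medium; Caspase-Glo 3/7, 20 min RT; luminescence. DMSO = 0%, 100 uM tamoxifen = 100%; Hill-equation AC50.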

Assay [5] is described as follows: Cell Viability - LYMP2-001 (AID 921). Further: nearly all actives have a fitted effect of over 70% in size. Further: potency means the concentration at half of the fitted maximal effect. The settings on record: LYMP2-001 lymphoblastoid cell viability; series mostly up to 92.2 µM. The method, boiled down: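 qHTS, 1536-well; lymphoblastoid cells, 24 hr compound, 37 C; ATP by CellTiter-Glo, 30 min RT; luminescence; Hill-fit AC50.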
Assay [6] can be described thus: MultiTox-Fluor Cytotoxicity Assay - LYMP1-001 - Live Cells (AID 947).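 Further: 0% = DMSO only and full inhibition = tetraoctylammonium bromide control.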 The settings on record: LYMP1-001 lymphoblastoid cells, live-cell protease fluorescence viability; series mostly up to 92.2 µM.
The nature of assay [7]: Cell Viability - LYMP1-003 - Assay at 40 hr (AID 964). Further: nearly all actives have a fitted effect of over 60% in size. Further: potency means the concentration at half of the fitted maximal effect. The settings on record: LYMP1-003 lymphoblastoid viability; series mostly up to 92.2 µM. The gist of the method:
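Viability is taken as cellular ATP, read by CellTiter-Glo luminescence after 40 h of compound exposure at 37 C. Cells: human lymphoblastoid line LYMP1-003 at 2500/well; AC50 values derived by Hill-equation fitting of concentration-response data.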

Assay [8] is described as follows: Cell Viability - LYMP2-005 (AID 967). Further: potency means the concentration at half of the fitted maximal effect. The settings on record: LYMP2-005 lymphoblastoid cell viability; series mostly up to 92.2 µM. The gist of the method: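 qHTS viability screen in LYMP2-005 cells: 24 h at 37 C with compound, ATP luminescence via CellTiter-Glo, AC50 from Hill curves.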
Assay [9] in a line: Cell Viability - LYMP2-022 (AID 987). Further: nearly all actives have a fitted effect of over 55% in size. Further: potency means the concentration at half of the fitted maximal effect.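 On viability change, negative = cytotoxic: 0% = DMSO alone and full effect = tetraoctylammonium bromide at 92 µM.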 The settings on record: LYMP2-022 lymphoblastoid cell viability; series mostly up to 92.2 µM. The gist of the method: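 Cytotoxicity read as decreased cellular ATP (CellTiter-Glo luminescence, 30 min room temperature) after 24 hours compound exposure of 2500 lymphoblastoid LYMP2-022 cells/well at 37 C. Concentration-response data fitted with standard Hill equation for AC50.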

Assay [10] is described as follows: qHTS assay for small molecule agonists of the antioxidant response element (ARE) signaling pathway measured by Nrf2-dependant transcriptional activity (AID 720636; active means well fitted curve in the direction sought with a large enough effect in the repeat runs; an effect the other way counts as inactive or inconclusive;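 further: HepG2 cells with an ARE-driven luciferase reporter; % of control where 0% means no effect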). The settings on record: ARE-luc HepG2, Nrf2 luciferase reporter, 16 h; series mostly up to 92.4 µM. The gist of the method:
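We exposed ARE-luc HepG2 cells, seeded in assay medium with 1% dialyzed FBS and allowed 6 hr to adhere, to test compounds overnight (16 hr, 37 C) before measuring luciferase with ONE-Glo.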

Assay [11] concerns the target Nuclear receptor subfamily 1 group I member 2 (Rattus norvegicus) (UniProt Q9R1A7). Description: qHTS assay for small molecule activators of the rat pregnane X receptor (rPXR) signaling pathway (AID 651751; call rule not given here; further: 0% is about no effect). The settings on record: rPXR reporter cells, luciferase (One-Glo), 24 h.
The nature of assay [12]: Cell Viability - LYMP1-003 - Assay at 24 hr (AID 963).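 Further: plate controls were DMSO only for no effect and tetraoctylammonium bromide positive control for full effect.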 The settings on record: LYMP1-003 lymphoblastoid cell viability; series mostly up to 92.2 µM. The gist of the method:
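Concentration-response qHTS: ATP loss measured by CellTiter-Glo luminescence after 24 h compound exposure at 37 C. Cells were LYMP1-003 human lymphoblastoid, 2500 per well. AC50 derived via standard Hill equation modeling.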

The nature of assay [13]: Cell Viability - LYMP2-012 (AID 982).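 Further: cellular ATP by luciferase luminescence where a drop means cytotoxicity; cells exposed to compound for one day before reading; nearly all actives have a fitted effect of over 55% in size.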 Further: potency means the concentration at half of the fitted maximal effect. The settings on record: LYMP2-012 lymphoblastoid cell viability qHTS; series mostly up to 92.2 µM.
The nature of assay [14]: qHTS assay for small molecule disruptors of the mitochondrial membrane potential - 1 hr assay (AID 651754; calls by dose curve; further: on the % scale 0 is the no-effect control and ±100 the full control effect; nearly all actives have a fitted effect of over 35% in size). The settings on record: series mostly up to 92.2 µM. The gist of the method: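 Mitochondrial potential in living HepG2 cells after 1 hr compound treatment at 37C was read with Mito-MPS dye added for a further 30 min. Red aggregate and green monomer fluorescence were measured; loss of potential leaves dye as cytoplasmic monomers.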

Assay [15] in a line: qHTS assay for small molecule antagonists of the retinoid-related orphan receptor gamma (ROR-gamma) signaling pathway - cell viability counter screen (AID 720652; active means well fitted curve in the direction sought with a large enough effect in the repeat runs; an effect the other way counts as inactive or inconclusive;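 further: CHO reporter cells with doxycycline-induced ROR-gamma expression; compound exposure lasted 16 hr before ATP read; on the % scale 0 is the no-effect control and ±100 the full control effect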). The settings on record: RORgamma reporter cell line viability counter screen; series mostly up to 92.2 µM. The method, boiled down:
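Cytotoxicity counter screen: intracellular ATP (CellTiter-Glo luminescence) measured in the doxycycline-induced CHO RORE-luciferase reporter line after 16 hr compound exposure at 37 C, 5% CO2.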

The structures appear in SMILES notation. Where “and” joins values, the source holds several entries; their conditions need not be identical. Equal values may be shown once. Values without a mark were called inactive. Records with an inconclusive call do not appear. Calls of active or inactive are those of the source. Unless noted, the call rests on the fitted dose curve; in most records, active means well fitted curve in the direction sought with a large enough effect; inconclusive means small, poorly fitted or top-dose-only effect, or another doubt; inactive means no such curve, though single readings can be large; an effect the other way counts as inactive or inconclusive.

Nuclear receptor subfamily 1 group I member 2 (Rattus norvegicus), sequence (Q9R1A7 whole entry, looked up): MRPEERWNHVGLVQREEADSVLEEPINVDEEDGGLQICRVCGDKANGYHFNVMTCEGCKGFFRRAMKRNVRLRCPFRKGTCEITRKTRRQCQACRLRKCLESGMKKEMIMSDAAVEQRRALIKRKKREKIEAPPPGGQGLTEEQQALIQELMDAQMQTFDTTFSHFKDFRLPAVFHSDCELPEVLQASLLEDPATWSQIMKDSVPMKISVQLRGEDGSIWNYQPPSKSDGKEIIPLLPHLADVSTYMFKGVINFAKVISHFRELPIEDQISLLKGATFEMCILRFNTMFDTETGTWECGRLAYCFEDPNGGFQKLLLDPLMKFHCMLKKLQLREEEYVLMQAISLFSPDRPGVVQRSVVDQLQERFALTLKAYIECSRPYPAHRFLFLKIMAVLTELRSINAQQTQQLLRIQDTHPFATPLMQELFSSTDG

In the case of `CC12CC1(C)C(=O)N(c1cc(Cl)cc(Cl)c1)C2=O` (stereo unspecified), the Potency entry in assay [1], in assay [2], in assay [3], in assay [4], in assay [5] and in assay [7] was “inactive” each time. For the same compound, the Potency entry in assay [8], in [9] and in assay [10] was “inactive” throughout. In addition, the call in [6] was inactive. Also, the max response in assay [11] was 12.6% and 11%.
`CCN(CC)CCO`: the Potency entry in assay [1], in [2], in [3], in assay [4], in assay [5] and in [7] was “inactive” in each case. For the same compound, the Potency result in assay [8], in [13], in assay [9], in assay [14], in assay [10] and in assay [15] was “inactive” each time. The outcome in assay [6] and in assay [12] was inactive. The max response in assay [11] was 0.466%.
In the case of `CN1CSC(=S)N(C)C1`, in assay [2], the viability change, negative = cytotoxic is -83% (active). The Potency entry in [3], in assay [4] and in assay [14] was “inactive” in each case. Also, the Potency in assay [5] is 12.6 µM (active); in assay [7] it was 39.8 µM (active); in [8], 31.6 µM (active); in [13], 25.1 µM (active); in assay [9] it was 10 µM (active). Besides, the max response in assay [11] was -10.5% and -8.21%.
`CC1CC(=O)O1` (stereo unspecified): the Potency entry in assay [1], in assay [2], in assay [3], in [5], in assay [7] and in [8] was “inactive” in each case. Moreover, the Potency entry in assay [13], in assay [9], in [14], in assay [10] and in assay [15] was “inactive” throughout. Further, the call in assay [6] and in assay [12] was inactive. In assay [11], the max response was 0.366%.
For `C=CCO`, the Potency entry in assay [1], in assay [2], in assay [3], in assay [4], in [5] and in [7] was “inactive” each time. The Potency result in assay [8], in assay [13], in assay [9], in [14], in assay [10] and in [15] was “inactive” throughout. The outcome in assay [6] was inactive. Further, in [11], the max response was -2.14%.
`CCN(CC)N=O`: the Potency entry in [1], in assay [2], in assay [3], in [5], in [7] and in [8] was “inactive” each time. The Potency result in assay [13], in [9], in assay [14], in [10] and in assay [15] was “inactive” each time. The call in assay [6] and in assay [12] was inactive. In assay [11], the max response was 3.34%.
`CN(C)N=O`: the Potency entry in [1], in [2], in assay [3], in assay [4], in assay [5] and in [7] was “inactive” throughout. For the same compound, the Potency entry in [13], in [9], in assay [14], in assay [10] and in assay [15] was “inactive” each time. The outcome in assay [6] and in [12] was inactive. The max response in assay [11] was 2.44%.
`N#CCCC#N`: the Potency entry in assay [1], in assay [2], in assay [3], in assay [4], in assay [5] and in [7] was “inactive” each time. In addition, the Potency entry in assay [8], in [13], in assay [9], in assay [10] and in assay [15] was “inactive” in each case. Moreover, the compound was classed as inactive in assay [6] and in [12]. Moreover, the max response in [11] was 2.24%.
With `CN(C)c1ccccc1`, the Potency entry in assay [1], in [2], in assay [3], in assay [4], in assay [5] and in assay [7] was “inactive” in each case. Also, the Potency entry in [8], in assay [13], in assay [9], in assay [14], in assay [10] and in assay [15] was “inactive” throughout. Further, the compound was called inactive in assay [6] and in assay [12]. For the same compound, the max response in assay [11] was -6.91%.
As for `CCOP(=O)(OCC)OCC`, the Potency result in assay [1], in assay [2], in [3], in assay [4], in assay [5] and in assay [7] was “inactive” each time. For the same compound, the Potency entry in [8], in assay [13], in [9], in assay [14], in assay [10] and in assay [15] was “inactive” each time. For the same compound, the call in assay [6] and in assay [12] was inactive. The max response in [11] is 0.98% and -0.959%.
